Compound activity (PubChem)
FBPA coupling cs: counter-screen for Giardia aldolase inhibitors: coupling enzyme system. coupling enzyme system counterscreen, AmpLite Red fluorescence. activity change, negative = inhibition, % at 58.2 µM, hits read low. 290,000 tested, 0.67% active. AID 2472; in the data active means activity change below about -30%
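Activity here indicates interference with the coupling reaction, not aldolase inhibition. Compounds at 57.5 uM final met coupling enzymes for 10 min at RT; substrate and AmpLite Red detection followed, with a 525/598 nm fluorescence read after 20 min.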
Tau ThT inhib: inhibitors of human tau fibril formation, thioflavin T binding; P10636; recombinant tau K18 P301L, heparin-induced fibrillization, ThT fluorescence; Potency, µM (series often up to 57.4 µM), inactives show at the highest dose activity, negative = inhibition, usual class: inhibitors; 270,000 tested, 2.1% active; AID 1460; further: potency means the concentration at half of the fitted maximal effect; nearly all actives have a fitted effect of over 55% in size
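K18 P301L tau (15 uM + 0.24 uM Alexa 594-tagged), heparin 20 uM, NaOAc pH 7, 6 h 37 C; ThT 30 uM, 1 h RT, ex 450/em 510 nm.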
Tau fluor cs: counter-screen for tau fibril formation inhibitors. tau K18 P301L Alexa594 fluorescence, heparin fibrillization. Potency, µM (top dose mostly 57.7 µM), for inactives: at the highest dose activity change, negative = decrease. 280,000 tested, 0.93% active; further: potency means the concentration at half of the fitted maximal effect; nearly all actives have a fitted effect of over 55% in size
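Human tau K18 P301L (15 uM unlabeled, 0.24 uM Alexa 594-labeled) in 100 mM sodium acetate pH 7 with 20 uM heparin, 6 hr at 37 C. ThT 30 uM added, 1 hr ambient; Alexa 594 FP and total fluorescence read at 555/632 nm.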
Tau fibril FP: tau fibrillization inhibition (FP); P10636; K18 P301L tau heparin fibrillization, Alexa594 FP, 6 h; Potency, µM (highest dose often 57.7 µM), inactives show at the top dose activity, negative = inhibition, hits mostly inhibitors; 280,000 tested, 0.39% active; AID 1468; further: potency means the concentration at half of the fitted maximal effect; nearly all actives have a fitted effect of over 55% in size
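FP of Alexa 594-tau after heparin (20 uM) induction. Substrate: human K18 P301L, 15 uM unlabeled, 0.24 uM labeled. Buffer 100 mM sodium acetate pH 7. 6 hr, 37 C.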
USP1-UAF1 inh: USP1/UAF1 (human) deubiquitinase inhibition | O94782 | recombinant USP1/UAF1, Ub-Rhodamine cleavage fluorescence | Potency, µM (top dose mostly 57.1 µM), for the others: at the top dose activity change, negative = inhibition, actives largely listed as inhibitors | 390,000 tested, 0.23% active; further: potency means the concentration at half of the fitted maximal effect; nearly all actives have a fitted effect of over 60% in size
Target sequence (O94782 whole entry, looked up): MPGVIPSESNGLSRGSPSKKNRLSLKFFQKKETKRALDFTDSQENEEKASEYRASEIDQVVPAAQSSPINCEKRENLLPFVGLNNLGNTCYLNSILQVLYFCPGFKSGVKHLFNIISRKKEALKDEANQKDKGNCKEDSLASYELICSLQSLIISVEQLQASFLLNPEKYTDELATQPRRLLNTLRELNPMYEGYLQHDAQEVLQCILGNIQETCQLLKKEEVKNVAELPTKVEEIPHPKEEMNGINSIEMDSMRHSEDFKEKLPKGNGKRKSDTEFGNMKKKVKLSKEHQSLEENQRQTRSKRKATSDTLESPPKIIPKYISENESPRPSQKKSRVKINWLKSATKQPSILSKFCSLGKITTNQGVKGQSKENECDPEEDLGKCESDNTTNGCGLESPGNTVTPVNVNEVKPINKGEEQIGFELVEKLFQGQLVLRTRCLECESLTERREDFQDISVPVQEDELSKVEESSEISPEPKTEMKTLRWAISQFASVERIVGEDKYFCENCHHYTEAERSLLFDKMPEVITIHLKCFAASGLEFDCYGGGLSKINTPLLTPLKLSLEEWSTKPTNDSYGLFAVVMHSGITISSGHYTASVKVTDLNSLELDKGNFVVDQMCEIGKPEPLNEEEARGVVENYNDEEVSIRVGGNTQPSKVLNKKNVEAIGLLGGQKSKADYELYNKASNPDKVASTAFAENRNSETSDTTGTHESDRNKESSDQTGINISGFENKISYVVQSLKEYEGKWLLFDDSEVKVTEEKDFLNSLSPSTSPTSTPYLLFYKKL
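1 nM enzyme complex + cpd, 15 min RT; start with Ub-Rho 150nM final; kinetic fluorescence ex 480/em 540, 6 reads q60 s. Buffer 50mM HEPES pH 7.8, 0.5mM EDTA, 0.1 mg/ml BSA, 1mM TCEP, 0.01% Tween-20.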
An asterisk follows results filed as active; ? = inconclusive; · = no result given; ! = a repeat was not active; [ ] = dose if it differs, or a comment. An excerpt weighted towards active compounds, which were near 2.3% of everything screened. Unless noted, the call rests on the fitted dose curve; in most records, active means well fitted curve in the direction sought with a large enough effect; inconclusive means small, poorly fitted or top-dose-only effect, or another doubt; inactive means no such curve, though single readings can be large; an effect the other way counts as inactive or inconclusive. On the % scale 0 is the no-effect control and ±100 the full control effect.

SMILES	FBPA coupling cs	Tau ThT inhib	Tau fluor cs	Tau fibril FP	USP1-UAF1 inh
CC1(C)CN(CCc2ccccc2)C(=O)[C@H]1CC(=O)Nc1ccccc1	·	·	·	·	-7%
Cc1ccsc1/C=N/N=C/c1sccc1C	2	·	·	·	-25%
CCOc1cc(/C=C2\C(=O)N(Cc3ccco3)C(C)=C2C(=O)OC)ccc1O	-14	28µM*	?	?	-11%
COc1cc(NCc2ccc3nc(N)nc(N)c3c2C)cc(OC)c1OC	-46*	20µM*	?	?	·
CCn1c2ccccc2c2cc(NC(=O)COC(=O)c3cccc(S(=O)(=O)NC)c3)ccc21	0	?	10µM*[quencher]	1%	-23%
Cc1ccc(Cn2c(CO)cnc2SCC(=O)Nc2ccc(C)c(Cl)c2)cc1	·	-1%	-27%	2%	-14%
COc1ccc(N(Cc2cccs2)C(=O)c2ccc(OC)c(Cl)c2)cc1	·	-15%	-20%	4%	?
Oc1cccc(NC(=S)N=Nc2c(O)[nH]c3ccccc23)c1	5	10µM*	?	4%	-19%
Nc1cc(=O)nc(SCC(=O)N2CCN(c3ccccc3)CC2)n1-c1ccc(F)cc1	-1	·	·	·	-9%
O=C(CN1CCN(S(=O)(=O)c2ccc(Cl)c(C(F)(F)F)c2)CC1)NC(=O)NC1CCCCC1	·	·	·	·	-20%
CC(C)(C)[C@]1(O)CCN2CC3c4ccccc4CCc4cccc(c43)[C@@H]2C1 (some centres not stated)	·	-9%	-12%	1%	·
CCOC(=O)c1c(N)ssc1=S	-1	7.9µM*	-27%	11µM*	-10%
NCCNCCNCCN	9	-14%	-9%	-4%	6%
Nc1ccc2nc3c(=O)n(C4CCCCC4)c(=O)[nH]c3nc2c1	-15	1%	-22%	2%	102%
N#CC1=C(N)NC(SCC(=O)Nc2ccccc2)=C(C#N)C12CCCCC2	0	-6%	-30%	-3%	-15%
COC(=O)c1ccc(NC(=O)Nc2ccc(F)c(Cl)c2)cc1	1	?	?	16µM*	-11%
CSCC[C@H](NC(=O)[C@H](CCCNC(=N)N)NC(=O)[C@H](Cc1ccc(O)cc1)NC(=O)[C@@H]1CCCN1C(=O)CNC(=O)[C@H](CCC(=O)O)NC(=O)[C@H](CC(=O)O)NC(=O)[C@H](CCCCN)NC(=O)[C@H](CCCCN)NC(=O)[C@H](CCC(=O)O)NC(=O)[C@H](C)N)C(=O)N[C@@H](CCC(=O)O)C(=O)N[C@@H](Cc1cnc[nH]1)C(=O)N[C@@H](Cc1ccccc1)C(=O)N[C@@H](CCCNC(=N)N)C(=O)N[C@@H](Cc1c[nH]c2ccccc12)C(=O)NCC(=O)N[C@@H](CO)C(=O)N1CCC[C@H]1C(=O)N1CCC[C@H]1C(=O)N[C@@H](CCCCN)C(=O)N[C@@H](CC(=O)O)C(=O)O	2	·	·	·	·
CN(C(=O)c1ccco1)c1nc(-c2ccccc2)cs1	-3	·	·	·	-19%
CC(=C1C(=O)c2ccccc2C1=O)N1CCN(C/C=C/c2ccccc2)CC1	-1	22µM*	-29%	-2%	-11%
N#Cc1c(N)oc(-c2ccco2)c1-c1ccco1	-9	14µM*	?	-6%	-8%
Cc1nn(-c2ccccc2)c(C)c1/C=N/n1cnnc1	0	-5%	-8%	-10%	-1%
COc1ccc2cc3cc(C(=O)NCCc4ccccc4)sc3nc2c1Cl	·	?	-19%	?	-11%
CCOC(=O)C1CCN(C(c2cccnc2)c2c(NC(=O)c3ccco3)sc(C)c2C)CC1 (configuration not stated)	-6	?	-13%	6%	-21%
O=C(NC1CCCC1)C(c1ccncc1)N(C(=O)c1ccco1)c1ccc(F)c(Cl)c1 (configuration not stated)	3	·	·	·	-15%
CCCCC(CC)C(=O)Nc1ccc(Nc2ccccc2)cc1 (configuration not stated)	-4	?	10µM*[quencher]	0%	-13%
O=C(c1noc2c1CCCCC2)N1CCN(c2ccc(Cl)cc2)CC1	·	?	-19%	3%	-9%
O=C(O)c1cc(-c2ccco2)nc2ccc(Br)cc12	3	16µM*!	?	?	?
CC1=C/C(=C\c2ccc3c(c2)OCO3)C(=O)S1	0	6.3µM*	-15%	-13%	?
